ChEMBL document CHEMBL4513216, “Probing the Open Global Health Chemical Diversity Library for Multistage-Active Starting Points for Next-Generation Antimalarials” (ACS Infect Dis, 2020)
About 8,600 (12%) of roughly 69,000 compounds showed an effect of 50% or more. This is one part of a sample in which strong results are shown more often than they occur.

What follows are molecules tested on Plasmodium berghei (assay: Screen against P. berghei liver stage (PbLuc), transformed with Luciferase, at 10uM). Details: tested at 10 uM.
Type: functional, HepG2

Structure (SMILES) | INHIBITION [%]
CC(C)CC(NC(=O)c1cccs1)c1nc2cccnc2n1C (stereo not given) | -11.4
CC(C#N)CSc1ccccc1NCC(=O)NC(=O)NC(C)(C)C (stereo not given) | 61.3
CC(C)CNC(=O)[C@H]1CCS(=O)(=O)[C@@H]2CN(c3ncccn3)C[C@H]12 | 35.8
N#CCCN1CC(O)CN(C(=O)c2cccc(C(F)(F)F)c2)CC1=O (stereo not given) | 57
Cc1cc(CN[C@@H](Cc2ccccc2)C(N)=O)c(C)s1 | 53.3
CCC(=O)N1CC[C@@H]2[C@H](CC1)N(Cc1cccc(C)n1)CCS2(=O)=O | 2.4
O=C1[C@@H]2CN(c3ncc(Cl)cc3F)C[C@]2(C(=O)O)CN1CC1CC1 | -5.19
CCCNC(=O)CN1CCC(NCc2csc(C(C)C)n2)CC1 | -16.8
Cc1nccc([C@@H]2C[C@@H]3CCN(S(=O)(=O)C4CC4)C[C@H]3O2)n1 | -37.9
Cc1nc2cc(OCc3nc(C(=O)NC(CO)CO)co3)ccc2s1 | 29.4
CC(C)CN(c1cn[nH]c1)S(=O)(=O)c1cccc(C#N)c1 | 10.8
CCC(=O)N1CCCC(c2nc(N(C)C)ncc2-c2ccc(F)cc2)C1 (stereo not given) | 73.1
O=C(C1CCCC1)N1C[C@@H](c2ccsc2)[C@@H]2CN(C3CCCC3)CC[C@@H]21 | 45.2
CN1C(=O)CCCC12CCCN(Cc1cccs1)C2 (stereo not given) | -2.35
Cc1nc(C(=O)N(C)C2CC(=O)N(Cc3ccccc3)C2=O)cs1 (stereo not given) | 8.51
CCOCCCNC(=O)Cc1cccs1 | 30.8
Cc1ccc(CN2Cc3nnn(C)c3C(COCCN(C)C)C2)s1 (stereo not given) | 10
CN(C(=O)c1ccncc1)c1nnc(C2CCOC2)s1 (stereo not given) | 1.25
CC(C)n1ccnc1CN1CCOC(CC2CCCCC2)C1 (stereo not given) | 50
CCN1CCN(C2CCN(Cc3noc(C4CC4)n3)CC2)C1=O | 35.9
Cc1nc(N2CCCC2)nc2c1CCN(C(=O)c1ccoc1C)CC2 | 3.17
COCCOC(=O)N1C[C@@H]2CC[C@H]1CN(C1Cc3ccccc3C1)C2 | -55
Cc1n[nH]cc1C(=O)N1CCCC(c2cccc(-n3ccnc3)n2)C1 (stereo not given) | -13.7
CCC(CC)S(=O)(=O)NC(=O)c1ccc2c(c1)ncn2C | 5.11
Cn1nc(CNC(=O)c2cccc(C(F)(F)F)c2)c2c1CCOC2 | 15.9
COCCn1ccc(=O)c(OCC(=O)Nc2ccc(OC)cc2)c1C | -35.1
CCc1noc(C(C)Sc2nnc(C3CC3)n2CC(N)=O)n1 (stereo not given) | 29
O=C(NCCN1CCCCCC1)c1n[nH]c(=O)c2ccccc12 | 4.71

Structure (SMILES) | INHIBITION [%]
O=c1[nH]ncc(NCCOc2ccc3c(c2)CCC3)c1Cl | 77.1
CC(C)CN1CCC2(CCN(Cc3ccc(F)cc3)CC2)C1=O | -15.9
O=C(c1cccnc1)N1CCOC(CCCc2ccccc2)C1 (stereo not given) | 60.9
COCCCC1(CO)CCCN(Cc2nccs2)C1 (stereo not given) | 75.2
CCc1ncc(C(=O)N2CCN(Cc3ncccc3C)CC2)cn1 | 7.25
C[C@H]1C[C@H]2CN(S(=O)(=O)c3ccc(F)cc3)CC[C@@H]2O1 | -1.12
Cc1nn(C)cc1C(=O)N1C[C@@H]2CC[C@H]1CN(S(=O)(=O)N(C)C)C2 | -109
COCCc1noc(CN2CCOC(Cn3nc(C)cc3C)C2)n1 (stereo not given) | 14.4
Cc1noc(C)c1S(=O)(=O)N(C)Cc1nn(C)c(Cl)c1Cl | 15.9
CCN(CC(=O)NC1(C)CCS(=O)(=O)C1)Cc1ccc(OC)c(F)c1 (stereo not given) | -9.37
O=C(Nc1ccccc1)[C@H]1C[C@H]2CN(S(=O)(=O)c3ccccc3)C[C@@H]1O2 | 5.96
CN1CC2(CCN(Cc3ccoc3)CC2)COc2ccccc2S1(=O)=O | 13.7
Cc1nc(C2CN(C)CCO2)cc(N2CCC(C(N)=O)CC2)n1 (stereo not given) | -20.2
CCOc1ncccc1C(=O)NC1CCCN(c2ncccn2)C1 (stereo not given) | -39.7
COCCN1CCC(CNC(=O)c2cc(C)cc(C)c2)C1 (stereo not given) | 58.3
COCC(=O)N1CCC2(CC1)COc1ccccc1S(=O)(=O)N(C)C2 | 66.8
CN(C)c1ccc2c(c1)CN(C(=O)c1cnccn1)C2c1cnco1 (stereo not given) | 31.9
c1csc(CN2CCCC3(COCCN(Cc4c[nH]nn4)C3)C2)c1 (stereo not given) | 31.7
CCN1CC[C@@]2(C(=O)N3CCOCC3)CCN(C(=O)CC(C)C)CC[C@@H]12 | 11.2
Cc1ccc(C(=O)NS(=O)(=O)c2cc(F)ccc2F)c(=O)[nH]1 | -1.14
CN(C)c1ncccc1CNS(=O)(=O)c1c(F)cccc1F | 11.6
COc1ccc2cc(NC(=O)CCNc3ncccn3)cnc2c1 | 41.5
O=C(c1ccccc1-n1cccn1)N1CCC(Nc2cccnn2)CC1 | -92.9
CC(C)CNS(=O)(=O)c1ccc(C(=O)N(C)CCc2cn[nH]c2)cc1 | -12.4
O=C(NCc1ccc(Cl)s1)NCc1nnc2n1CCCCC2 | -10.6
CCCn1ncc(C(=O)NC(C)c2c(C)nn(CC)c2C)c1C (stereo not given) | 9.05
NCC1CN(c2nc(-c3cccnc3)nc3c2CCNCC3)CCO1 (stereo not given) | 7.43
